Measured values: PubChem BioAssay (NCI)
The panel holds about 79,000 compounds, 15% with a hit somewhere; the sample as a whole holds those more often. Unmarked numbers belong to inactive results. The source made the active and inactive calls. No stated cut-off is given here; in the data, active means growth inhibition above about 70%; inactive means the rest.

Tests used:
[1] = NCI Yeast Anticancer Drug Screen. Data for the rad50 strain (AID 155);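 further: 0% = growth of vehicle-only cultures of the same strain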; conditions: S. cerevisiae rad50 strain growth inhibition; at 50.0 µM; hits give high values
In short: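 Relative growth inhibition (compound vs vehicle) was measured in yeast with a defined repair-gene alteration.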

[2] = NCI Yeast Anticancer Drug Screen. Data for the mec2-1 strain (AID 157); conditions: S. cerevisiae mec2-1 strain, at 50.0 µM, hits give high values
In short: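 Using mec2-1 yeast: add compound, measure growth, express inhibition versus vehicle-treated cultures.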

[3] = NCI Yeast Anticancer Drug Screen. Data for the sgs1 mgt1 strain (AID 161);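 further: 0% = growth of cultures given vehicle only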; conditions: S. cerevisiae sgs1 mgt1 strain, at 50.0 µM, hits give high values
In short: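 Percent growth inhibition was derived by comparing compound-exposed mutant yeast with vehicle-exposed cultures. The strain carries alterations in DNA damage repair.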

[4] = NCI Yeast Anticancer Drug Screen. Data for the cln2 rad14 strain (AID 165);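 further: 0% = growth equal to vehicle treated cultures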; conditions: S. cerevisiae cln2 rad14 strain, at 50.0 µM, hits give high values
In short: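 Yeast strain cln2 rad14, bearing defects in cell cycle control and DNA repair, serves as the test system; values reflect growth inhibition compared with vehicle.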

[5] = NCI Yeast Anticancer Drug Screen. Data for the bub3 strain (AID 167); conditions: S. cerevisiae bub3 mutant strain, at 50.0 µM, hits give high values
In short: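 Screening used yeast with an engineered genetic alteration affecting cell cycle control. Compound-exposed cultures were compared with vehicle cultures, and reduced growth was taken as inhibition.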

[6] = NCI Yeast Anticancer Drug Screen. Data for the mlh1 rad18 strain (AID 175); conditions: S. cerevisiae mlh1 rad18 strain growth inhibition; at 50.0 µM; hits give high values
In short: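 Steps: expose repair-defective yeast to compound; measure growth; express inhibition against vehicle-treated controls.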

CCOc1ncc(C(O)c2ccc(C)cc2)c(OCC)n1 (stereo unspecified)
growth inhibition [1]: -1.05% | growth inhibition [2]: -11.1% | growth inhibition [3]: -3.75% | growth inhibition [4]: -52.6% | growth inhibition [5]: 1.4% | growth inhibition [6]: -9.8%

O=C1c2ccccc2C(=O)N1CCc1ccccn1
growth inhibition [1]: 5.5% | growth inhibition [2]: -6% | growth inhibition [3]: 3.95% | growth inhibition [4]: -27.1% | growth inhibition [5]: -0.45% | growth inhibition [6]: -22.9%

Nc1ncnc2oc(-c3ccccc3)nc12
growth inhibition [1]: 1.3% | growth inhibition [2]: -0.85% | growth inhibition [3]: -6.35% | growth inhibition [4]: -40% | growth inhibition [5]: -4.25% | growth inhibition [6]: 13.7%

CC(C)=C(CO)CCC(C)C
growth inhibition [1]: -9.3% | growth inhibition [2]: -22.9% | growth inhibition [3]: -10.4% | growth inhibition [4]: 16.9% | growth inhibition [5]: 6.65% | growth inhibition [6]: -0.05%

N#CC(CCc1ccccc1)(c1ccccc1)c1ccccc1
growth inhibition [1]: -15.5% | growth inhibition [2]: -9.05% | growth inhibition [3]: -5.85% | growth inhibition [4]: -45.5% | growth inhibition [5]: 9.5% | growth inhibition [6]: -15.7%

C=C1[C@@H]([C@@]2(C)C=CC(=O)C(C)(C)[C@@H]2CC(=O)OC)CC[C@@]2(C)C(c3ccoc3)OC(=O)[C@H]3O[C@]132 (stereo partly specified)
growth inhibition [1]: -3.35% | growth inhibition [2]: -1.5% | growth inhibition [3]: 16.9% | growth inhibition [4]: 15.5% | growth inhibition [5]: 16.4% | growth inhibition [6]: -34.5%

O=C=Nc1ccc(Cl)c(Cl)c1
growth inhibition [1]: -19.9% | growth inhibition [2]: -29.4% | growth inhibition [3]: -43% | growth inhibition [4]: -9.1% | growth inhibition [5]: -13.7% | growth inhibition [6]: -19.1%

CC(C)NNC(N)=O
growth inhibition [1]: -0.2% | growth inhibition [2]: 1.7% | growth inhibition [3]: -0.8% | growth inhibition [4]: -8.1% | growth inhibition [5]: 12.4% | growth inhibition [6]: -5.65%

COc1ccc2c(ccc3[nH]c4c(C)cnc(NCCCN)c4c32)c1
growth inhibition [1]: -39.6% | growth inhibition [2]: -31.8% | growth inhibition [3]: -29.3% | growth inhibition [4]: -15.1% | growth inhibition [5]: -17.4% | growth inhibition [6]: -39.8%

COc1ccc(CN(C)C)c(C(O)c2ccccc2)c1 (stereo unspecified)
growth inhibition [1]: 9.2% | growth inhibition [2]: -1.75% | growth inhibition [3]: 0.7% | growth inhibition [4]: 7.6% | growth inhibition [5]: 9.5% | growth inhibition [6]: 13.2%

ONC1=Nc2ccccc2C(=S)N2CSCC12 (stereo unspecified)
growth inhibition [1]: -21% | growth inhibition [2]: -13.4% | growth inhibition [3]: -26.4% | growth inhibition [4]: -19.6% | growth inhibition [5]: -21.6% | growth inhibition [6]: 15.9%

Cc1ccsc1/C=N/Nc1cc(C)c2ccccc2n1
growth inhibition [1]: 41.4% | growth inhibition [2]: -6.25% | growth inhibition [3]: 40% | growth inhibition [4]: 35.8% | growth inhibition [5]: 26.6% | growth inhibition [6]: 16.2%

CN(C1c2ccccc2Oc2ccccc21)S(=O)(=O)c1ccc([N+](=O)[O-])cc1
growth inhibition [1]: 9.9% | growth inhibition [2]: -2.7% | growth inhibition [3]: 6% | growth inhibition [4]: 21.8% | growth inhibition [5]: 3.35% | growth inhibition [6]: 40.1%

Cc1cc(Cl)cc(C)c1O
growth inhibition [1]: 39.8% | growth inhibition [2]: -10.3% | growth inhibition [3]: 6.15% | growth inhibition [4]: 0.95% | growth inhibition [5]: 14.9% | growth inhibition [6]: 11.8%

Cc1cc2c(cc1C)[n+](=O)c(C(=O)CC(=O)C(=O)Nc1ccccc1C)c(C)n2[O-]
growth inhibition [1]: 37% | growth inhibition [2]: 46.5% | growth inhibition [3]: 3.8% | growth inhibition [4]: 30.4% | growth inhibition [5]: 47.3% | growth inhibition [6]: 9.3%

CC(=O)NC(CCCCN(Cc1ccccc1)C(=O)N(C)N=O)C(=O)NCc1ccccc1 (stereo unspecified)
growth inhibition [1]: 0.3% | growth inhibition [2]: -6.7% | growth inhibition [3]: 24.4% | growth inhibition [4]: -0.15% | growth inhibition [5]: -22.9% | growth inhibition [6]: -6.4%

CCC1([N+](=O)[O-])COC2(CCCCC2)OC1
growth inhibition [1]: 6.95% | growth inhibition [2]: 23.7% | growth inhibition [3]: -11.4% | growth inhibition [4]: -1.35% | growth inhibition [5]: 13.6% | growth inhibition [6]: -13.1%

N#Cc1c(-c2ccco2)cc(-c2ccc(N)cc2)[nH]c1=O
growth inhibition [1]: -0.6% | growth inhibition [2]: 4.7% | growth inhibition [3]: 17.7% | growth inhibition [4]: 15.8% | growth inhibition [5]: -8.9% | growth inhibition [6]: 6.9%

c1ccc(NCc2nc3ccccc3[nH]2)cc1
growth inhibition [1]: -1.6% | growth inhibition [2]: -7.55% | growth inhibition [3]: -10.4% | growth inhibition [4]: 24.3% | growth inhibition [5]: 7.6% | growth inhibition [6]: 1.15%

O=C1OC(=O)C2(Cl)C3C=CC(C3)C12 (stereo unspecified)
growth inhibition [1]: 9.3% | growth inhibition [2]: -8.15% | growth inhibition [3]: -15.6% | growth inhibition [4]: -72.6% | growth inhibition [5]: -16.3% | growth inhibition [6]: 4.8%

CS(=O)(=O)OCCCCOS(C)(=O)=O
growth inhibition [1]: -9.5% | growth inhibition [2]: -23.9% | growth inhibition [3]: 8.55% | growth inhibition [4]: 2% | growth inhibition [5]: 12.1% | growth inhibition [6]: 0.05%

CS(=O)(=O)CC1=Nc2nnc(CCCCCCCc3nnc4n3C(=O)C(CS(C)(=O)=O)=N4)n2C1=O
growth inhibition [1]: -17% | growth inhibition [2]: 5.1% | growth inhibition [3]: 5.55% | growth inhibition [4]: -12.1% | growth inhibition [5]: -5.15% | growth inhibition [6]: -7.95%

Cc1ccc2c(c1)C(=O)/C(=N/Nc1ccc(Cl)cc1)CCO2
growth inhibition [1]: 7.65% | growth inhibition [2]: -16.1% | growth inhibition [3]: 6.2% | growth inhibition [4]: -2% | growth inhibition [5]: 6.8% | growth inhibition [6]: 4.65%

NS(=O)(=O)c1ccc(NC(=S)/N=C\c2c(O)[nH]c(=O)[nH]c2=O)cc1
growth inhibition [1]: -13% | growth inhibition [2]: -16.3% | growth inhibition [3]: -18.3% | growth inhibition [4]: 15.7% | growth inhibition [5]: -12.6% | growth inhibition [6]: -11%

O=C1C=C(O)C(=C/C=C/C=C/c2c(O)cc(O)cc2O)C(O)=C1
growth inhibition [1]: -12.4% | growth inhibition [2]: -13.6% | growth inhibition [3]: -2.65% | growth inhibition [4]: 10.2% | growth inhibition [5]: 6.65% | growth inhibition [6]: -5.7%

CC1C2CC(C3(C)OCCO3)CCC2(C)CCC12OCCO2 (stereo unspecified)
growth inhibition [1]: 1.65% | growth inhibition [2]: 16.9% | growth inhibition [3]: 3.15% | growth inhibition [4]: 11.5% | growth inhibition [5]: 2.9% | growth inhibition [6]: 5.4%

O=C(O)c1cc(=O)c2cc(Cc3ccccc3)ccc2[nH]1
growth inhibition [1]: 4.7% | growth inhibition [2]: 6.5% | growth inhibition [3]: 10.4% | growth inhibition [4]: 9.8% | growth inhibition [5]: 11.1% | growth inhibition [6]: 12.8%

Cc1ccc(S(=O)(=O)OCC2C(COS(=O)(=O)c3ccc(C)cc3)C3C=CC2C32CC2)cc1 (stereo unspecified)
growth inhibition [1]: -5.5% | growth inhibition [2]: -7.9% | growth inhibition [3]: 27.9% | growth inhibition [4]: 77.7% (active) | growth inhibition [5]: 91% (active) | growth inhibition [6]: 5.25%

C1=Cc2c3c(c4c(c2C1)C=CC4)C=CC3
growth inhibition [1]: -1.95% | growth inhibition [2]: -8.1% | growth inhibition [3]: -1.2% | growth inhibition [4]: -2.3% | growth inhibition [5]: -1.15% | growth inhibition [6]: 6.3%

Cc1oc(C)c2c(N=Nc3ccc([N+](=O)[O-])cc3[N+](=O)[O-])c3ccccc3c(O)c12
growth inhibition [1]: 25% | growth inhibition [2]: 25.1% | growth inhibition [3]: 11.4% | growth inhibition [4]: -27.6% | growth inhibition [5]: 37.5% | growth inhibition [6]: 49.6%

COc1ccc(C2c3cc4c(cc3OC(N3CCOCC3)C2C)OCO4)c(OC)c1OC (stereo unspecified)
growth inhibition [1]: 2.45% | growth inhibition [2]: 5.4% | growth inhibition [3]: 14% | growth inhibition [4]: -1.1% | growth inhibition [5]: 11.8% | growth inhibition [6]: 21.7%

Cc1cccc(NC(=S)NCCc2ccccn2)c1
growth inhibition [1]: -6.85% | growth inhibition [2]: -7.35% | growth inhibition [3]: 17.9% | growth inhibition [4]: -10.8% | growth inhibition [5]: 12.7% | growth inhibition [6]: 5.5%

O=[N+]([O-])c1ccc2nc(/C=C(\O)c3ccccc3)c(NC34CC5CC(CC(C5)C3)C4)nc2c1
growth inhibition [1]: 16.4% | growth inhibition [2]: -17.5% | growth inhibition [3]: 13.9% | growth inhibition [4]: -39.4% | growth inhibition [5]: -17.8% | growth inhibition [6]: -2.35%

O=[N+]([O-])c1cccnc1Sc1ccccc1C1=NCCCN1
growth inhibition [1]: -5.55% | growth inhibition [2]: -12.3% | growth inhibition [3]: -3.45% | growth inhibition [4]: 19.9% | growth inhibition [5]: -4.2% | growth inhibition [6]: -4.1%

N#CCCSC(=S)C1CCCCC1=N (stereo unspecified)
growth inhibition [1]: -5.3% | growth inhibition [2]: 0.8% | growth inhibition [3]: 12.8% | growth inhibition [4]: -112% | growth inhibition [5]: -24.9% | growth inhibition [6]: -2.25%

COc1ccc2oc(=S)[nH]c2c1
growth inhibition [1]: 11.8% | growth inhibition [2]: 8.6% | growth inhibition [3]: 54.1% | growth inhibition [4]: 9.4% | growth inhibition [5]: -4.45% | growth inhibition [6]: 42.7%

O=C(Oc1ccc(-c2ccc([N+](=O)[O-])cc2)cc1)c1ccccc1
growth inhibition [1]: 29.8% | growth inhibition [2]: 3.9% | growth inhibition [3]: 17% | growth inhibition [4]: 15.4% | growth inhibition [5]: 19.9% | growth inhibition [6]: 8.25%

CCCC(=O)OCCC(C)C
growth inhibition [1]: 30.9% | growth inhibition [2]: 10.3% | growth inhibition [3]: 13.3% | growth inhibition [4]: -29.9% | growth inhibition [5]: -13.5% | growth inhibition [6]: 22.4%

COc1ccc(Cl)cc1[N+](=O)[O-]
growth inhibition [1]: 27.6% | growth inhibition [2]: 3.15% | growth inhibition [3]: -3.85% | growth inhibition [4]: 9.5% | growth inhibition [5]: 13.6% | growth inhibition [6]: 18.2%

CCN(CC)CCN(CC)CCN(CC)CC
growth inhibition [1]: 6.7% | growth inhibition [2]: 5.65% | growth inhibition [3]: -1.75% | growth inhibition [4]: 3.85% | growth inhibition [5]: 4.1% | growth inhibition [6]: -0.7%

CC(=O)NCCO
growth inhibition [1]: -12.7% | growth inhibition [2]: -22.8% | growth inhibition [3]: -12.7% | growth inhibition [4]: -19.4% | growth inhibition [5]: 3.9% | growth inhibition [6]: 7.25%
